The assay deals with MDA-MB-468 breast. In words: NCI-60 one-dose screen, 48 h (100 = growth as untreated, 0 = no growth, -100 = all killed). As to conditions: 10 µM unless noted.

Where “and” joins values, the source holds several entries; their conditions need not be identical. Identical values can stand only once. About 83,000 compounds went through this panel and 20% of them were active in at least one assay; those are over-represented in the sample as a whole.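 The endpoint reported here, percent growth, reads 100 for growth as untreated, 0 for no net growth and -100 for all cells dead.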 Calls of active or inactive are those of the source. The calls were made as follows: active = growth percent below 10; inactive = the rest.

For the compound `NNC(=O)CCCCl`, the growth was 96% (inactive).

Turning to `Cn1cc(-c2csc(-c3cn(CCCN4CCCCC4)c4ccc(Br)cc34)n2)c2cccnc21`, the growth is 15.2% (inactive).

`CCOC(=O)/C(F)=C/C1CC1CCc1cccc(C(F)(F)F)c1` (stereo not drawn): the growth was 109% (inactive).

As to `COC(=O)/C=C1/CCCCC1(C)C(=O)OC` (stereo not drawn), the growth is 103% (inactive).

In the case of `COc1ccccc1CNCCCN1C(=O)c2ccc3c4c(ccc(c24)C1=O)C(=O)N(CCCNCc1ccccc1OC)C3=O`, the growth is -96.6% (active).

As for `O=C(CCl)NCCNc1nccc(Nc2ccc(S(=O)(=O)Nc3ccccn3)cc2)n1`, the growth is 21.1% (inactive).

In the case of `COc1cc(-c2nc(NC(C)=O)sc2-c2ccnc(NCCNS(=O)(=O)c3ccccc3)n2)ccc1Cl`, the growth was 20.8% (inactive).

As to `CCOC(=O)c1cccc(NC2=C(Cl)C(=O)C(C)=C(C)C2=O)c1`, the growth is -20.6% (active).

With `CC(C)[C@@]12C[C@@H](OC(=O)C3CO3)[C@@](C)(O1)[C@@H]1CC[C@@H](C)[C@H]1[C@@H]2OC(=O)/C=C/c1ccccc1` (stereo partly drawn), the growth was 95.4% (inactive).

For the compound `OCCNc1nc(Nc2ccc(C3=NN(c4cc(Cl)cc(Cl)c4)C(c4ccc(C(F)(F)F)cc4)C3)cc2)nc(N2CCOCC2)n1` (stereo not drawn), the growth is 66.7% (inactive).

Consider `C=C(C)[C@@H]1C/C=C(/C=O)CC[C@@H]2O[C@@]2(C)CC/C=C(\C)CC1`, for which the growth was 118% (inactive).

For `COc1ccc(S(=O)(=O)Oc2ccc(-c3sc4cc(OS(=O)(=O)c5ccc(OC)cc5)ccc4c3C(=O)c3ccc(OCCN4CCCCC4)cc3)cc2)cc1`, the growth was 94.3% (inactive).

Regarding `Nc1n[nH]c2ccc([C@@H]3Nc4cc5c(cc4[C@H]4C6CCC(C6)[C@@H]34)C(=O)NC5)cc12` (stereo partly drawn), the growth is -9.96% (active).

On to `NNC(=O)Nc1ccccc1`, for which the growth was 104% (inactive).

In the case of `N=c1n(Cc2ccccc2)c(N)cc(=O)n1Cc1ccccc1`, the growth is 83.3% (inactive).

For the compound `C#Cc1ccc(NC(=O)c2ccc(/C=C/C(=O)c3nccn3C)cc2)cc1`, the growth was -54.6% (active).

With `COc1ccc(-c2nc(N)ncc2Oc2ccccc2OC)c(O)c1`, the growth is -2.89% (active).

On to `C#CCn1c(-c2cccc(OCCCCl)c2)nc2c1c(=O)n(C)c(=O)n2C`, for which the growth is 71.6% (inactive).

As to `COc1ccc(C/C(C)=C(\c2ccc(O)cc2)c2ccc(OCCN3CCCCC3)cc2)cc1`, the growth was 70.2% (inactive).

Consider `CC(C)N(Cc1ccc(CN(C(=O)CCl)C(C)C)cc1)C(=O)CCl`, for which the growth was 15.4% (inactive).

As for `Cn1cc(-c2nc(-c3c[nH]c4c(Cl)nccc34)cs2)c2cc(F)ccc21`, the growth is 1.89% (active).

As to `O=C(CN1C(=O)S/C(=C\C(Cl)=C\c2ccccc2)C1=O)NCCc1ccc(O)cc1`, the growth was 17.3% (inactive).

Take `CC[C@]1(O)C[C@@H]2CN(Cc3c([nH]c4ccccc34)[C@@](C(=O)OC)(c3cc4c(cc3OC)N(C)[C@H]3[C@@](O)(C(=O)OC)[C@H](OC(C)=O)[C@]5(CC)[C@@H]6C[C@@H]6CN6CC[C@]43[C@@H]65)C2)C1`: the growth was 8.25% (active).

For the compound `C#CCNC(=O)CC[C@]1(C)[C@H]2CC[C@@H]3[C@@H]([C@@](C)(O)CCC=C(C)C)CC[C@@]3(C)[C@]2(C)CC[C@H]1C(=C)C`, the growth is 48.5% [100 µM] (inactive).

As for `COc1cc(/C=C/C(=O)c2ccc(C)cc2)ccc1Oc1nc(NCCO)nc(N2CCOCC2)n1`, the growth is 27.2% (inactive).

`CCOC(=O)c1cccnc1Nc1ccc(NC(=O)Nc2ccc(Cl)c(C(F)(F)F)c2)cc1`: the growth was 21.3% (inactive).

In the case of `N#Cc1ccc(C(=O)CSc2nc(Nc3ccc(S(N)(=O)=O)cc3)c3ccccc3n2)cc1`, the growth was 105% (inactive).

As to `Ic1ccc(SSc2ccc(I)cc2)cc1`, the growth was 108% (inactive).

`c1ccc(-c2cn3c(-c4c[nH]c5ccccc45)csc3n2)cc1`: the growth was 3.41% (active).

For `CCCNc1ccc(C2=NCCCN2)cc1`, the growth is 87.9% (inactive).

Consider `CNC1=C([N+](=O)[O-])C(c2ccccc2O)C(C#N)=C(c2cccs2)O1` (stereo not drawn), for which the growth was 74.5% (inactive).

In the case of `CCCCC(CCc1ccccn1)C(=O)c1ccccc1` (stereo not drawn), the growth is 109% (inactive).

Take `COc1ccc(C(=O)c2nc3ccccc3n2CC(=O)c2ccc(Cl)cc2)cc1`: the growth was 33.8% (inactive).

On to `COc1ccc2c(c1)c(-c1nc(-c3c[nH]c4ncccc34)cs1)cn2CCCN1CCCCC1`, for which the growth was 57.9% (inactive).

For the compound `CC(=O)c1nn(-c2ccccc2)c(=Nc2ccccc2)cc1C`, the growth was 91.9% (inactive).

For `COc1ccc(-c2nocc2-c2cc(OC)c(OC)c(OC)c2)cc1`, the growth was -15.5% (active).

In the case of `NC(=O)c1c(NC(=O)c2cccc(C(F)(F)F)c2F)sc2c1CCC(=O)C2`, the growth was -1.45% (active).

Take `CC(=O)ON=C1C=CC(=C(C#N)c2ccccc2)C=C1`: the growth was 19% (inactive).

On to `O=C(/C=C1\C=CN(CCCCO)c2ccccc21)n1ccc2ccccc21`, for which the growth was 98% (inactive).

For the compound `CNC(=O)c1cc(Oc2cccc3nc(Nc4ccc(F)c(Cl)c4)ccc23)ccn1`, the growth was 6.51% (active).

As to `CC1=CC2C(C(O)CC3(C)C2CC(C)C32OCOC23COCO3)C2(C)C/C(=C/O)C(=O)C=C12` (stereo not drawn), the growth was -16.2% (active).

As to `COc1cc(-c2csc(NC(=O)Nc3cccc(C(F)(F)F)c3)n2)cc(OC)c1OC`, the growth is 19.3% (inactive).

As for `COc1cc(NC(=O)C#Cc2ccccc2)c(OC)cc1Cl`, the growth is 70.9% (inactive).

Consider `CCCn1c(=O)c2c(nc(-c3cccc(OCCCCl)c3)n2C)n(CCC)c1=O`, for which the growth is 23.6% (inactive).

Take `COc1cc(/C=C/CO)cc(OC)c1O[C@@H]1O[C@H](CO)[C@@H](O)[C@H](O)[C@H]1O`: the growth is 91.9% (inactive).

As to `C[C@@H](Nc1ncnc2ccc(-c3cnc(Cl)c(NS(C)(=O)=O)c3)cc12)c1ccccc1`, the growth was 30.8% (inactive).

With `OCCOc1c(Cl)cc(Cl)cc1Cl`, the growth was 127% (inactive).

`Cc1ccc2c(=O)cc(C(=O)Nc3sc4c(c3C(=O)NCc3cccnc3)CCCC4)oc2c1C`: the growth was 109% (inactive).

On to `COC(=O)CNC(=O)[C@]12CCC(C)(C)C[C@H]1C1=CC[C@@H]3[C@@]4(C)Cc5c([nH]c6ccccc56)C(C)(C)[C@@H]4CC[C@@]3(C)[C@]1(C)CC2`, for which the growth is 102% (inactive).

Turning to `Cc1c(Cl)cccc1NC(=O)c1sc2nc3c(cc2c1N)CCCC3`, the growth was 15.1% (inactive).

As for `O=C(C(=Cc1ccccc1)C(=O)c1ccccc1)c1ccccc1`, the growth was 63.4% (inactive) and 89.4% (inactive).

For `CCOc1ccc2c(c1)CC[C@@H]1[C@@H]2CC[C@]2(C)[C@@H](O)[C@@H](O)C[C@@H]12`, the growth is 87.5% (inactive).

As for `C=C(C)[C@@H]1CC[C@]2(COCCCNCCCN)CC[C@]3(C)[C@H](CC[C@@H]4[C@@]5(C)CC[C@H](OCCCN)C(C)(C)[C@@H]5CC[C@]43C)[C@@H]12`, the growth was -67.8% (active).

In the case of `COc1ccc2[nH]c(=O)c3c4ccccc4cn3c2c1`, the growth was 38% (inactive).

With `CCCCCCCCCCCC1=NC(C)(C)CN1C(C)(C)CO`, the growth was -16% (active).

For `OC1(c2ccccc2)c2ccccc2N(c2ccccc2)c2ccc(Cl)cc21` (stereo not drawn), the growth is -75.3% (active).

For `Cc1[nH]n(C(=O)c2ccncc2)c(=O)c1N=Nc1ccc(O)c(C(=O)O)c1`, the growth was 105% (inactive).

On to `C=CCN1C(=O)/C(=c2\sc3n(c2=O)C2C(NN=3)N(CC)C(=O)N2CC)c2ccccc21` (stereo not drawn), for which the growth is 16.3% (inactive).

On to `C(=C\c1c[nH]c2ccccc12)/c1ccc2ccccc2n1`, for which the growth is 68.5% (inactive).

Regarding `COc1cc(-c2c3sc(=O)[nH]c3nc3c2c(=O)[nH]n3C(C)C)cc2c1OCO2`, the growth was 92.3% (inactive).

For `O=S(Nc1ccccc1)c1ccc(Cl)cc1` (stereo not drawn), the growth was 91.5% (inactive).

For the compound `O[C@@H]1CCO[C@H](c2ccc3ccccc3c2)C1`, the growth was 107% (inactive).

On to `O=c1c2cc(F)ccc2sc2c(N3CCNCC3)nc3ccc(F)cc3c12`, for which the growth is -59.9% (active).

As for `CC(C)(C)OC(=O)Nc1ccc(-c2cccc(Oc3ccc4nnc(Cl)n4n3)c2)cc1`, the growth is 61.9% (inactive).

Regarding `Cc1cc2cn3c4cccnc4[nH]c(=O)c3c2cc1C`, the growth was 37.2% (inactive).

For `O=C1c2ccccc2-c2c1c1cccnc1c(=O)n2C[C@H](O)CO`, the growth was 88.4% (inactive).

For the compound `CCN1CCN(Cc2ccc(NC(=O)Nc3nc4ccc(Oc5ccnc(C(=O)NC)c5)cc4s3)cc2C(F)(F)F)CC1`, the growth was -66.3% (active).

For the compound `CC(=O)OC[C@]12CC[C@@H](/C(C)=N/O)[C@@H]1[C@H]1CC[C@@H]3[C@@]4(C)CCCNC(C)(C)[C@@H]4CC[C@@]3(C)[C@]1(C)CC2`, the growth is 54.1% (inactive).

Consider `CC(=O)CSC(C)=O`, for which the growth was 99.1% (inactive).

`CC(C)(C)N1CC(OC(N)=O)C1`: the growth was 84.9% (inactive).

For `CC(=O)c1ccc(Nc2nc(Cl)nc(Oc3c(Cl)cccc3Cl)n2)cc1`, the growth is 93.3% (inactive).

With `O=C1CCn2c1c(O)c1ccccc1c2=O`, the growth is 105% (inactive).

Consider `COC(=O)Nc1nc2ccc(C(=O)c3ccccc3)cc2[nH]1`, for which the growth is -13.7% (active).

For the compound `Cc1cc(C(C#N)c2ccc(Cl)cc2)c(Cl)cc1NC(=O)c1cc(I)cc(I)c1O` (stereo not drawn), the growth was 58.9% (inactive).

As for `CC1(C)CC(=O)CC2(C1)N=C(N)Nc1nc3ccccc3n12` (stereo not drawn), the growth is 107% (inactive).

Consider `CCCCCCCCCCCCCCCC(=O)OC[C@@]1(O)C[C@@]23CC[C@@H]4C(C)(C)[C@H](O)CC[C@@]4(C)[C@@H]2CC[C@H]1C3`, for which the growth is 112% (inactive).

With `CCOC(=O)c1sc(-c2ccc(OS(=O)(=O)c3cccs3)c(C=O)c2)nc1C`, the growth was -15.4% (active).

Consider `O=C(O)CNS(=O)(=O)c1ccc(Oc2ccc(S(=O)(=O)NCC(=O)O)cc2)cc1`, for which the growth was 107% (inactive).

These data come from PubChem BioAssay (NCI).
